Screens: PubChem BioAssay, National Center for Advancing Translational Sciences (NCATS)
An excerpt weighted towards active compounds, which were near 12% of everything screened.
Sfp inh: Sfp phosphopantetheinyl transferase inhibition. Biochemical Sfp PPTase activity, qHTS. Potency, µM, for inactives: largest response in the series, negative = inhibition, usual class: inhibitors. 310,000 compounds, 3.5% hits. Q9F4F7;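 further: the enzyme is Sfp with the accession as filed and its product quenches rhodamine fluorescence; 0% = enzyme reaction without inhibitor and -100% = no enzyme wells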
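Compounds were incubated with enzyme (final 15 nM) for 15 min at room temperature before substrate addition started the reaction. Fluorescence at 525 nm excitation, 598 nm emission was recorded immediately and after 30 minutes.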
PLK1 PBD block: inhibitors of human PLK1 polo-box domain binding | Potency, µM, inactives show max response, negative = inhibition, most hits filed as inhibitors | Plk1 PBD binding of FITC phosphopeptide, fluorescence polarization | P53350 | 360,000 compounds, 2.8% hits; further: series mostly up to about 57 µM; on the % scale 0 is the no-effect control and ±100 the full control effect; nearly all actives have a fitted effect of over 65% in size
BAZ2B inh: inhibitors of human BAZ2B bromodomain; Q9UIF8; AlphaScreen BAZ2B-H3K14Ac peptide displacement; Potency, µM (titrated, usually from 114 µM), without a hit: at the top dose activity change, negative = inhibition, hits mostly inhibitors; 360,000 compounds, 4.4% hits; AID 504333; further: on the % scale 0 is the no-effect control and ±100 the full control effect; nearly all actives have a fitted effect of over 60% in size
Target sequence (Q9UIF8 whole entry, looked up): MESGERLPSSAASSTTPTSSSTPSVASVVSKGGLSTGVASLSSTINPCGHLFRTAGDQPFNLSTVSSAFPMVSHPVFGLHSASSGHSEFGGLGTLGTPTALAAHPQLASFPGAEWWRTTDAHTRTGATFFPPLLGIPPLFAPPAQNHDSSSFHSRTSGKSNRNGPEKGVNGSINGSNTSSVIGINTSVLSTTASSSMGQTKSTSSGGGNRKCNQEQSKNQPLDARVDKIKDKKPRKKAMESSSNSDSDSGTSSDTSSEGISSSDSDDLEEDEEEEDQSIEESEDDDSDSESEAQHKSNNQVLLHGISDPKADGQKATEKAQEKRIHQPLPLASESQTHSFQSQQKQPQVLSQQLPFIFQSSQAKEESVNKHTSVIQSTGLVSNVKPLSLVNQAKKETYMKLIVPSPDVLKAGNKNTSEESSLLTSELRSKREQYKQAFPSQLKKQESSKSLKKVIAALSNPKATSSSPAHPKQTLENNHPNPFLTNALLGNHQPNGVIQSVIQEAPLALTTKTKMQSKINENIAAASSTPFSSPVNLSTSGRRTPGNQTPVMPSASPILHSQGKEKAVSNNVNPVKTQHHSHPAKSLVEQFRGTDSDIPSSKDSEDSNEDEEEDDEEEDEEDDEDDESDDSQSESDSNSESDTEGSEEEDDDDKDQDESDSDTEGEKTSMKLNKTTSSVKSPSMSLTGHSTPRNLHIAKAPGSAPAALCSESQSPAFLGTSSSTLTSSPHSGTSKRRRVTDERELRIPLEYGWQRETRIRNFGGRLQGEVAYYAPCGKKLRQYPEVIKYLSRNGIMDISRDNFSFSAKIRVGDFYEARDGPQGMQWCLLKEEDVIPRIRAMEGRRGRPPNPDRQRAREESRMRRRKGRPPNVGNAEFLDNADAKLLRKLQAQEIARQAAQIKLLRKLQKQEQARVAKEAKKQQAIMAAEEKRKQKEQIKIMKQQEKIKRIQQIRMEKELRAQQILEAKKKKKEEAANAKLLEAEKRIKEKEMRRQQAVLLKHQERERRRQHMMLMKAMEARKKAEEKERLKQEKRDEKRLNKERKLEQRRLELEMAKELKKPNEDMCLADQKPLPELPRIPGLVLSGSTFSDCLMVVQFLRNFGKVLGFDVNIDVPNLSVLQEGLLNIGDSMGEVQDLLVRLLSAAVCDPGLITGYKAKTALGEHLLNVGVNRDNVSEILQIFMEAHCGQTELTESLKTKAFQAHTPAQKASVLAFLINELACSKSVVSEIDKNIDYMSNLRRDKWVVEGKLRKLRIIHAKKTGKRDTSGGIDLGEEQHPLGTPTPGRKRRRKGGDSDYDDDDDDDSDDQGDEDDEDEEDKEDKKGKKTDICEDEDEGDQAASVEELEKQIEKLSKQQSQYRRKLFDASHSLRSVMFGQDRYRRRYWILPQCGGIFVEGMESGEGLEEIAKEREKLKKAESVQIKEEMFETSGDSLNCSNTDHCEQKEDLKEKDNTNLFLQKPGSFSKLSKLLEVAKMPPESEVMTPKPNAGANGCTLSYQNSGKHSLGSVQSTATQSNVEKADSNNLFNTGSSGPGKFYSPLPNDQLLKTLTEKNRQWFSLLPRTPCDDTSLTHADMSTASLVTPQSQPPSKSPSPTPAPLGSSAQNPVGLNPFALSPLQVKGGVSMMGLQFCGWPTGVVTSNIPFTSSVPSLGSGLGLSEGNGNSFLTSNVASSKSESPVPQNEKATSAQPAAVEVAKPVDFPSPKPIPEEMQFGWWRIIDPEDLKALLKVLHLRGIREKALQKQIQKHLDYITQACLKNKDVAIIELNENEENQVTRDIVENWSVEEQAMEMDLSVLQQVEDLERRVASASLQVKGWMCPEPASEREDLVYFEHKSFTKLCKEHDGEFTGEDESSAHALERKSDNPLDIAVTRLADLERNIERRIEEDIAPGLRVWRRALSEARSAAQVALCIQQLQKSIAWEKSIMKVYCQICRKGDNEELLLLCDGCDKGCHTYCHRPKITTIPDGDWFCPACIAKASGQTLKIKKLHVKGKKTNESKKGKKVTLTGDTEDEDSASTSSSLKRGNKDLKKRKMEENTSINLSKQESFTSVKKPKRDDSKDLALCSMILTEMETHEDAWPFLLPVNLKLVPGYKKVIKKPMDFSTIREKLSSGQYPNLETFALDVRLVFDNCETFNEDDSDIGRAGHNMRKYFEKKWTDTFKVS
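AlphaScreen displacement of biotin-H3(5-23)K14Ac peptide (50 nM final) from BAZ2B (50 nM final) in PBS pH 7.4, 0.01% Tween-20; complex preformed 30 min RT, then compounds (top 110 uM) 30 min RT, beads 20 min dark.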
HP1b chromo inh: blocks HP1-beta chromodomain binding to methylated histone tails; AlphaScreen HP1-beta / biotin-H3K9me3 peptide binding; Potency, µM (doses to about 114 µM), without a hit: at the highest dose activity change, negative = inhibition, actives largely listed as inhibitors; 390,000 compounds, 0.56% hits; further: nearly all actives have a fitted effect of over 70% in size
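AlphaScreen: HP1-beta (50 nM) preformed 30 min with biotin-H3(1-18)K9me3 peptide (50 nM) in PBS pH 7.4, 0.01% Tween-20. Compound added for 30 min at RT, then streptavidin donor/nickel chelate acceptor beads (10 ug/mL) for 30 min.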
G9a inh: inhibitors of human histone lysine methyltransferase G9a | Q96KQ7 | G9a H3K9 monomethylation, AlphaScreen, 2 h | Potency, µM (series often up to 102 µM), for inactives: top-dose activity, negative = inhibition, hits mostly inhibitors | 350,000 compounds, 8.8% hits | AID 504332; further: on the % scale 0 is the no-effect control and ±100 the full control effect; nearly all actives have a fitted effect of over 75% in size
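G9a (20 nM) was preincubated 15 min with compound, then reacted 2 h at room temperature with 500 nM biotin-H3K9 peptide and 20 µM SAM. Monomethyl-H3K9 detected by AlphaScreen using anti-H3K9me1 antibody.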
JMJD2A Tudor inh: blocks the human JMJD2A Tudor domain; O75164; AlphaScreen JMJD2A-Tudor / H3K4me3 peptide binding; Potency, µM (series often up to 114 µM), for inactives: at the top dose activity change, negative = inhibition, usual class: inhibitors; 390,000 compounds, 4.4% hits; AID 504339; further: on the % scale 0 is the no-effect control and ±100 the full control effect; nearly all actives have a fitted effect of over 50% in size
Active calls of the source: *; ? = inconclusive; . = no result shown; [ ] = dose if it differs, or a comment. The call rests on the fitted dose curve; in most records, active means well fitted curve in the direction sought with a large enough effect; inconclusive means small, poorly fitted or top-dose-only effect, or another doubt; inactive means no such curve, though single readings can be large; an effect the other way counts as inactive or inconclusive. Potency means the concentration at half of the fitted maximal effect.

SMILES	Sfp inh	PLK1 PBD block	BAZ2B inh	HP1b chromo inh	G9a inh	JMJD2A Tudor inh
CCOC(=O)c1nn(-c2ccccc2C)c(=O)cc1OCC(=O)N1CCN(c2ccccc2)CC1	.	-5.8%	-31.9%	7.0%	-19.8%	-26.2%
CNS(=O)(=O)c1cn(CC(=O)Nc2cccc(C(F)(F)F)c2)cc1S(=O)(=O)NC	.	.	-0.9%	33.9%	3.5%[59 µM]	0.0%
COc1cc(-c2[nH]nc3c2C(c2ccoc2)C(C#N)=C(N)O3)cc(OC)c1OC (stereo unspecified)	-2.6%	?	-37.0%	-4.3%	-27.0%[59 µM]	-30.4%
O=C(c1ccc(NS(=O)(=O)c2ccc(F)cc2)cc1)N1CCCCC1	.	-15.7%	7.4%	8.0%	44.7µM*	-7.5%
Cc1ccc(N2CCN(C(=O)c3ccccc3NC(=O)C3CC=CCC3C(=O)O)CC2)cc1 (stereo unspecified)	14.1%	-6.4%	2.3%	24.5%	-12.9%	-20.1%
COC(=O)[C@@]12CCCN1[C@H](c1ccc(-c3ccc(C(C)=O)cc3)c(OC)c1)[C@H]1C(=O)N(C)C(=O)[C@H]12	.	-8.6%	-0.7%	53.3%	-5.1%[2.33 µM]	-16.4%
C/C=C\C1=C(CO)C(=O)C2O[C@]2(CC=C(C)C)C1=O (stereo partly specified)	-8.9%	.	.	.	.	.
COc1ccc(C2(CNC(=O)Cc3ccc(OC)c(OC)c3)CCOCC2)cc1	20.0%	-9.0%	-7.7%	69.8%	5.6%[12.7 µM]	?
O=C1C=CC(O)C2(CO)OC12 (stereo unspecified)	.	-11.6%	.	.	.	.
O=C(CSc1nc2cccnc2n1Cc1ccccc1)N1CCCC1	14.6%	29.9µM*	-3.1%	?	19.9%	31.6µM*
Cc1ccc2c(CC(=O)Nc3ccc(F)c(S(=O)(=O)N4CCOCC4)c3)coc2c1	.	-4.0%	5.2%	25.4%	-8.9%[12.7 µM]	-16.2%
Cc1cccc(N2CCN(S(=O)(=O)c3c(C)nc4scc(C)n4c3=O)CC2)c1C	-6.2%	-9.6%	-15.4%	2.5%	16.6%	-4.3%
COc1ccc(C2/C(=C(/O)c3ccc4c(c3)CC(C)O4)C(=O)C(=O)N2CCN2CCOCC2)cc1 (stereo unspecified)	7.8%	-11.5%	-2.6%	7.6%	44.7µM*	-16.4%
CCC(=O)NCCCNc1nc2c(C)cccc2cc1C#N	?	-6.7%	-0.4%	10.6%	35.5µM*	-13.1%
O=C(COc1ccc(/C=N/NC(=O)c2ccc(O)cc2)cc1)Nc1cccc([N+](=O)[O-])c1	-26.4%	-21.2%	-35.4%	2.6%	28.2µM*	-23.8%
CC1(c2ccccc2)NC(=O)N(CC(=O)N2CCN(S(=O)(=O)c3cccs3)CC2)C1=O (stereo unspecified)	.	-6.8%	11.7%	8.9%	7.5%	-11.0%
Cc1c(C)c2cc(Cl)c(OCC(=O)Nc3ccccn3)cc2oc1=O	.	-0.5%	.	.	.	.
Cn1cccc1/C=C1\SC(=S)N(CC(=O)O)C1=O	-6.9%	30.3%	-34.4%	3.6%	-20.4%[59 µM]	-17.4%
Fc1ccccc1OCCCCCN1CCCC1	10.0%	-10.7%	-2.6%	0.9%	-4.9%[59 µM]	-30.8%
CC(=O)N(CCC(c1ccco1)C(C)C)Cc1ccc(Cl)cc1 (stereo unspecified)	-19.5%	-9.1%	-22.2%	54.5%	14.3%	-6.4%
C=CCN(CC=C)S(=O)(=O)c1ccc(F)cc1	10.5%	-2.4%	?	26.9%	18.5%[59 µM]	13.4%
CC(C(=O)N(C)C1CCS(=O)(=O)C1)N1C(=O)/C(=C/c2ccc(F)cc2)SC1=S (stereo unspecified)	50.1µM*	?	?	-13.7%	?	-32.0%
Cc1csc2nc(CCNS(=O)(=O)c3ccc4c(c3)OCCO4)cn12	5.9%	-3.2%	0.0%	13.5%	50.1µM*	-7.0%
Cc1[nH]c2ccccc2c1C(=O)C(C)OC(=O)c1ccccc1NCCO (stereo unspecified)	.	-1.5%	7.5%	73.8%	44.7µM*	-14.3%
CC1=C/C(=N\OS(=O)(=O)c2ccccc2)C(C)=CC1=O	-10.9%	-13.0%	35.5µM*	-57.3%	20µM*	?
SMILES	Sfp inh	PLK1 PBD block	BAZ2B inh	HP1b chromo inh	G9a inh	JMJD2A Tudor inh
Cc1nc2ccc(S(=O)(=O)N3CCCCC3)cc2s1	19.8%	-4.6%	0.7%	2.1%	16.5%	-1.4%
COc1ccc(CC(=O)Nc2ccc3nc(C)sc3c2)cc1OC	-8.2%	-2.4%	-3.8%	36.2%	20µM*	-5.7%
COc1ccc(-c2nc(S(=O)(=O)c3ccc(C)cc3)c(NCc3ccccc3)o2)cc1	.	.	-27.4%	16.1%	11.2µM*	?
N#Cc1c(SC(C(=O)O)c2ccccc2)nc2c(c1-c1cccs1)CCCC2 (stereo unspecified)	-24.9%	29.9µM*	-24.7%	5.9%	-32.6%	-18.3%
CCOc1cc(C(=S)N2CCOCC2)ccc1OS(=O)(=O)c1ccc(C)cc1	-27.2%	?	-30.8%	-16.7%	35.5µM*	-27.6%
CCN(CC)S(=O)(=O)c1cccc(C(=O)OCC(=O)N2CC(=O)Nc3ccccc32)c1	5.7%	-10.4%	-19.4%	0.8%	20µM*	-21.2%
CC(=O)C1=C(C)N=c2s/c(=C/c3ccc4c(c3)OCO4)c(=O)n2C1c1ccc(N(C)C)cc1 (stereo unspecified)	.	26.7µM*	.	?	.	-25.7%[11.4 µM]
CCc1c(C)sc2c1CCN(Cc1ccccc1)C2c1ccccc1 (stereo unspecified)	.	.	-25.7%	11.2%	4.9%[12.7 µM]	-11.3%
O=C(/C=C/c1ccco1)OCn1nnc2ccccc2c1=O	-72.3%	-7.5%	56.2µM*	16.6%	35.5µM*	-12.8%
CCOC(=O)Cn1nnnc1CN(Cc1ccc(OC)cc1)Cc1cc2cc(C)cc(C)c2[nH]c1=O	35.5µM*	-7.8%	8.6%	25.4%	22.4µM*	-20.9%
CCOc1ccccc1C(=O)Nc1cc(Cl)ccc1O	3.1%	-4.5%	12.9%	-16.2%	7.1%[59 µM]	-28.8%
CS(=O)(=O)Nc1cccc(NC(=O)C2Cc3c(-c4cccc(F)c4)ccnc3O2)c1 (stereo unspecified)	.	-3.7%	.	.	.	.
CC1(C)CCC(C)(C)c2cc([S+](=O)([O-])N3CCN([S+](=O)([O-])c4c(F)cccc4F)CC3)ccc21	.	.	.	.	.	-21.9%
CCn1c(NCc2ccc(N(C)C)cc2)nc2ccccc21	-1.5%	-0.2%	?	-11.2%	20µM*	?
Cc1c(C(=O)O)cccc1-c1ccc(/C=N/Nc2ccc(Br)cc2)o1	?	?	50.1µM*	-12.8%	10µM*	?
CCOc1cc(C(=O)Nc2ccc(N3CCOCC3)cc2)cc(Br)c1OC	25.3%	-0.3%	-28.2%	3.7%	?	-1.0%
CC(C)(C)c1ccc(OCCC(=O)Nc2cccc(S(=O)(=O)N3CCCC3)c2)cc1	.	2.5%	3.7%	17.3%	3.55µM*	-15.2%
COc1ccc(OCC(=O)Nc2ccc(Cl)cc2)cc1	10.6%	-4.4%	13.5%	4.6%	.	-2.1%
CCCN(CCC)C(=O)CSc1nnc2cc(C)c3cc(C)cc(C)c3n12	.	.	-20.4%	43.5%	2.51µM*	15.8µM*
O=C(CCc1ccc(Oc2cc([N+](=O)[O-])cc([N+](=O)[O-])c2)cc1)N1CCCCC1	14.1µM*	-5.8%	25.1µM*	-58.3%	?	56.2µM*
